Bioassay records: PubChem BioAssay, National Center for Advancing Translational Sciences (NCATS)
An excerpt weighted towards active compounds, which were near 12% of everything screened.
BAZ2B block: inhibitors of human BAZ2B bromodomain | AID 504333 | Potency, µM (titrated, usually from 114 µM), inactives show at the top dose activity change, negative = inhibition, usual class: inhibitors | AlphaScreen BAZ2B-H3K14Ac peptide displacement | Q9UIF8 | 4.4% of 360,000 active; note: % is set by controls: 0 for no effect and ±100 for the full control effect; nearly all actives have a fitted effect of over 60% in size
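Compounds, titrated to a top concentration of 110 uM, were incubated 30 min at room temperature with preformed BAZ2B/acetyl-K14 H3 peptide complex (50 nM each). Proximity signal was measured by AlphaScreen after 20 min with beads.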
L3MBTL1 block: L3MBTL1 (human) inhibition. Q9Y468. 0.66% of 230,000 active. AlphaScreen L3MBTL1–H3K9me1 peptide binding. Potency, µM (titrated, usually from 57.1 µM), for inactives: at the top dose activity, negative = inhibition, most hits filed as inhibitors. AID 485360; note: % is set by controls: 0 for no effect and ±100 for the full control effect; nearly all actives have a fitted effect of over 60% in size
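Read-out is AlphaScreen signal from streptavidin donor and nickel chelate acceptor beads (10 ug/mL final each) bridging L3MBTL1 (50 nM) and biotinylated K9-monomethylated H3(1-15) peptide (75 nM), after 30 min compound exposure at room temperature.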
G9a inh: blocks human histone lysine methyltransferase G9a. 8.8% of 350,000 active. Q96KQ7. Potency, µM (top dose mostly 102 µM), without a hit: at the top dose activity, negative = inhibition, usual class: inhibitors. G9a H3K9 monomethylation, AlphaScreen, 2 h; note: % is set by controls: 0 for no effect and ±100 for the full control effect; nearly all actives have a fitted effect of over 75% in size
Target sequence (Q96KQ7 913-1193 limits assumed): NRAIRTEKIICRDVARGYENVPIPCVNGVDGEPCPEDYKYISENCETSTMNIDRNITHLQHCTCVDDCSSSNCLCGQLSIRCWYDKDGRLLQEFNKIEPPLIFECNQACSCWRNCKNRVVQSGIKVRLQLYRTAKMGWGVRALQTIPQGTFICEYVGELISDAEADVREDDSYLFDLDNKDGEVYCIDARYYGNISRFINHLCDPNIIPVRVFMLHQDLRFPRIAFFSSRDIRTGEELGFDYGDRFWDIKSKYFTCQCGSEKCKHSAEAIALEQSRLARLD
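AlphaScreen detection with an anti-monomethyl H3K9 antibody quantified product after a 2 h room-temperature reaction containing 500 nM biotinylated H3K9 peptide, 20 µM SAM and 20 nM enzyme, which had been preincubated 15 min with compound.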
HP1b chromo inh: blocks HP1-beta chromodomain binding to methylated histone tails; AlphaScreen HP1-beta / biotin-H3K9me3 peptide binding; 0.56% of 390,000 active; Potency, µM (series often up to 114 µM), for the others: top-dose activity change, negative = inhibition, most hits filed as inhibitors; P83916; note: nearly all actives have a fitted effect of over 70% in size
Target sequence (P83916 whole entry, looked up): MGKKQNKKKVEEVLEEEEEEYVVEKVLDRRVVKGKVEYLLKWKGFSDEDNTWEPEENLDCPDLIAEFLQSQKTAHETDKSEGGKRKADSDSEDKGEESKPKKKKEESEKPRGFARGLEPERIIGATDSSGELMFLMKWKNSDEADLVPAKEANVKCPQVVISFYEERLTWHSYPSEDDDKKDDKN
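Compound inhibition of the preformed complex between 50 nM HP1-beta and 50 nM biotinylated H3K9me3 peptide was read by AlphaScreen. Buffer was PBS pH 7.4 with 0.01% Tween-20. Incubations ran 30 min at room temperature, with 10 ug/mL donor/acceptor beads.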
Sfp inh: Sfp phosphopantetheinyl transferase inhibition. AID 1490. Q9F4F7. 3.5% of 310,000 active. Potency, µM, inactives show largest response in the series, negative = inhibition, actives largely listed as inhibitors. Biochemical Sfp PPTase activity, qHTS;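 note: the enzyme is Sfp with the accession as filed and its product quenches rhodamine fluorescence; 0% = enzyme reaction without inhibitor and -100% = no enzyme wells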
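With Hepes-Na pH 7.6 buffer containing 10 mM MgCl2, Sfp (15 nM) modified BHQ-2-YbbR (12.5 uM) using rhodamine-CoA (5 uM). Two reads 30 minutes apart at 525/598 nm yielded each well's rate.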
JMJD2A Tudor inh: blocks the human JMJD2A Tudor domain; AlphaScreen JMJD2A-Tudor / H3K4me3 peptide binding; O75164; Potency, µM (titrated, usually from 114 µM), inactives show at the highest dose activity change, negative = inhibition, most hits filed as inhibitors; 4.4% of 390,000 active; note: % is set by controls: 0 for no effect and ±100 for the full control effect; nearly all actives have a fitted effect of over 50% in size
Starred values were filed as active, the others as inactive; ! = not active in a repeat; [ ] = dose if it differs, or a comment. Calls come from the whole dose curve; as a rule, active = well fitted curve in the direction sought with a large enough effect; inconclusive = small, poorly fitted or top-dose-only effect, or another doubt; inactive = no such curve, though single readings can be large; an effect the other way counts as inactive or inconclusive. Potency is the fitted concentration of half-maximal effect.

`C=CCn1c(SCc2n[nH]c(=S)n2-c2ccccc2)nnc1-c1ccccc1` gave BAZ2B block -13%, L3MBTL1 block -3%, G9a inh 11µM*, HP1b chromo inh 37%, Sfp inh -2% and JMJD2A Tudor inh 11µM*.
For O=C(O)c1ccn[nH]1 the results were HP1b chromo inh -2% and JMJD2A Tudor inh 45µM*.
Screening Cc1cccc2c(=O)cc(C(F)(F)F)[nH]c12 returned BAZ2B block 6%, L3MBTL1 block 13%, HP1b chromo inh 13%, Sfp inh 8% and JMJD2A Tudor inh 6%.
For COc1ccc(CCC(=O)Nc2ccc(C)c(S(=O)(=O)N(C)C)c2)cc1OC the results were BAZ2B block 6%, L3MBTL1 block 0%, G9a inh 8%[59 µM], HP1b chromo inh 24%, Sfp inh -4% and JMJD2A Tudor inh -16%.
For CCCCCCN1C(=O)C(O)=C(C(C)=O)C1c1ccccc1[N+](=O)[O-] (stereo not given) the results were BAZ2B block inconclusive, L3MBTL1 block -10%, G9a inh 50µM*, HP1b chromo inh 15%, Sfp inh inconclusive and JMJD2A Tudor inh 0%[11.4 µM].
For Nc1ccc(C(=O)N/N=C/c2cn(Cc3ccc(F)cc3)c3ccccc23)cc1 the results were BAZ2B block inconclusive, G9a inh 5%, HP1b chromo inh 13%, Sfp inh -6% and JMJD2A Tudor inh inconclusive.
COc1ccccc1NC(=O)CSC1=Nc2ccccc2C2=NC(CCC(=O)NCc3ccco3)C(=O)N12 (stereo not given) was read as BAZ2B block -18%, G9a inh 5%[59 µM], HP1b chromo inh 11% and JMJD2A Tudor inh -25%.
Screening O=C(CSc1nc2c([nH]c3ccccc32)c(=O)n1-c1ccccc1)N1CCCCC1 returned BAZ2B block -10%, G9a inh 3%[59 µM], HP1b chromo inh 20%[57 µM] and JMJD2A Tudor inh -17%.
O=[N+]([O-])c1cccc2c1ccc1ncccc12 was read as BAZ2B block -2%, G9a inh 12%[2.33 µM], HP1b chromo inh 10%, Sfp inh 11% and JMJD2A Tudor inh -8%.
Screening CNc1oc(Cc2ccccc2)nc1S(=O)(=O)c1ccc(Cl)cc1 returned BAZ2B block -26%, L3MBTL1 block 2%, G9a inh 25µM*, HP1b chromo inh 4%, Sfp inh -23% and JMJD2A Tudor inh inconclusive.
For Cc1cc(C(=O)COC(=O)c2cc(Cl)ccc2N)c(C)n1Cc1ccco1 the results were BAZ2B block inconclusive, L3MBTL1 block inconclusive, G9a inh 11%[59 µM], HP1b chromo inh 9%, Sfp inh -18% and JMJD2A Tudor inh inconclusive.
For O=c1[nH]c2cc3c(cc2cc1C(c1nnnn1CC1CCCO1)N1CCCCCC1)OCCO3 (stereo not given) the results were BAZ2B block inconclusive, G9a inh 11µM*, HP1b chromo inh 20%, Sfp inh 1% and JMJD2A Tudor inh -14%.
`Cc1cc(SCC(=O)N(CC(C)C)c2c(N)n(CC(C)C)c(=O)[nH]c2=O)nc2ccccc12` gave BAZ2B block 3%, L3MBTL1 block 7%, G9a inh 6.3µM*, HP1b chromo inh 11% and JMJD2A Tudor inh -6%.
Screening COc1ccc(N2CCN(C(=O)c3cccc(S(=O)(=O)N4CCc5ccccc54)c3)CC2)cc1 returned L3MBTL1 block inconclusive, HP1b chromo inh inconclusive and JMJD2A Tudor inh 40µM*.
For Cc1[nH]c2ccc(F)cc2c1CCN(Cc1ccncc1)C(=S)Nc1ccc(F)cc1 the results were G9a inh inconclusive, HP1b chromo inh 12%, Sfp inh 8% and JMJD2A Tudor inh inconclusive.
For CCN(CC)C(=O)CS(=O)(=O)CC(=O)Nc1cc(OCCOC)c(Cl)cc1Cl the results were BAZ2B block 4%, L3MBTL1 block 6%, G9a inh 50µM*, HP1b chromo inh 8%, Sfp inh 13% and JMJD2A Tudor inh -3%.
Screening c1ccc(N2CCN(c3nc(-c4ccccn4)nc4ccccc34)CC2)cc1 returned BAZ2B block 1.8µM*, L3MBTL1 block inconclusive, G9a inh inconclusive, HP1b chromo inh inconclusive, Sfp inh -18% and JMJD2A Tudor inh inconclusive.
Cc1ccc(Cc2c(C)nc3nc(SCC(=O)NCCC(C)C)nn3c2C)cc1 was read as BAZ2B block -3%, G9a inh -5%[59 µM], HP1b chromo inh 15% and JMJD2A Tudor inh -18%.
Screening CN(C)C/C(Cl)=C(\Cl)c1ccccc1 returned BAZ2B block 3%, L3MBTL1 block 0%, G9a inh 14µM*, HP1b chromo inh 39%, Sfp inh -5% and JMJD2A Tudor inh -34%.
Screening Cc1cc(OCC(=O)Nc2cnn(CCCC(=O)O)c2)ccc1Cl returned BAZ2B block -31%, G9a inh 14µM*!, HP1b chromo inh 46%, Sfp inh -2% and JMJD2A Tudor inh -4%.
`COc1ccc(OCCSc2nnc(CC(=O)Nc3cccc(Cl)c3Cl)n2C)cc1` gave BAZ2B block -12%, G9a inh 3.2µM*, HP1b chromo inh 8%, Sfp inh -18% and JMJD2A Tudor inh inconclusive.
For COc1ccc(N=c2cc(-c3ccc(O)cc3)oc3ccccc23)cc1 the results were BAZ2B block 45µM*, L3MBTL1 block -14%, G9a inh inconclusive, HP1b chromo inh inconclusive, Sfp inh -15% and JMJD2A Tudor inh 35µM*.
`CC1CCCN(S(=O)(=O)c2cc(C(=O)NCc3ccccc3Cl)n(C)c2)C1` (stereo not given) gave BAZ2B block -19%, G9a inh 4%[59 µM], HP1b chromo inh 18%[57 µM] and JMJD2A Tudor inh -26%.
`CCc1cc[n+](-c2nc([O-])sc2C=O)cc1` gave BAZ2B block -35%, L3MBTL1 block -3%, G9a inh inconclusive, HP1b chromo inh 31%, Sfp inh 50µM* and JMJD2A Tudor inh -18%[11.4 µM].
Screening CN(Cc1ccccc1)C1CCN(Cc2ccccc2[N+](=O)[O-])CC1 returned BAZ2B block 20µM*, L3MBTL1 block -18%, G9a inh 18µM*, HP1b chromo inh inconclusive, Sfp inh 79µM* and JMJD2A Tudor inh 11µM*.
For O=C(/C=C/c1ccccc1)Nc1cccnc1Cl the results were BAZ2B block 11%, L3MBTL1 block -6%, G9a inh 21%, HP1b chromo inh 41%, Sfp inh 0% and JMJD2A Tudor inh 2%.
